Laboratory results taken from PubChem BioAssay (NCATS).
Records with an inconclusive call do not appear. Calls of active or inactive are those of the source. The call rests on the fitted dose curve; in most records, active means well fitted inhibition curve with a large enough effect; inconclusive means small, poorly fitted or top-dose-only effect; inactive means flat fitted curve, though single readings scatter.

Assay: P-glycoprotein substrates identified in KB-8-5-11 adenocarcinoma cell line, qHTS therapeutic library screen (AID 1346987); further: nearly all actives have a fitted effect of over 65% in size
Conditions: KB-8-5-11 (P-gp overexpressing) viability, CellTiter-Glo, 72 h; series mostly up to 44.5 µM; activity change, negative = cytotoxicity: at the top concentration
In short: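 In this qHTS, P-gp-rich KB-8-5-11 cells received library compounds across a concentration range. Viability was quantified by luminescence after 72 h at 37 degree C.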
On the % scale 0 is the no-effect control and ±100 the full control effect.

| Compound | activity change, negative = cytotoxicity | outcome |
| --- | --- | --- |
| CC(=O)OCC1=CCC2C(C)(C)CCCC2(C)C12CCC(C)(CC(=O)O)O2 (centres undefined) | -3.85% (inactive) | – |
| NC(=O)c1ccc(F)c2c1C[C@@H](N(C1CCC1)C1CCC1)CO2 | 6.81% (inactive) | – |
| Cc1ccc(Cl)cc1N(CC(=O)Nc1c(F)cccc1F)S(C)(=O)=O | -1.26% (inactive) | – |
| O=C(/C=C/c1ccc(O)cc1)OCC1OC(O)C(OC2OC(CO)C(O)C(O)C2O)C(O)C1O (centres undefined) | 6.71% [at 17.3 µM] (inactive) | – |
| C/C=C(\C)C(=O)OC[C@H]1O[C@@H](O[C@H]2[C@@H](O[C@H]3O[C@H](CO)[C@@H](O)[C@H](O)[C@H]3O[C@@H]3O[C@H](CO)[C@@H](O)[C@H](O)[C@H]3O)O[C@H](COC(=O)/C(C)=C/C)[C@@H](O)[C@@H]2O)[C@H](O)[C@@H](O)[C@@H]1O | – | inactive [at 9.29 µM] |
| C[C@@H]1O[C@@H](OC(=O)Cc2ccccc2)[C@H](O)[C@H](O)[C@H]1O | 5.01% (inactive) | – |
| C[C@@H]1CC[C@]2(C(=O)O)CC[C@]3(C)C(=CCC4[C@@]5(C)C[C@@H](O)[C@@H](O)C(C)(C)C5CC[C@]43C)C2[C@]1(C)O (some centres undefined) | – | inactive [at 17.3 µM] |
| O=C(/C=C/c1ccccc1)O[C@@H]1[C@@H](CO)O[C@@](CO)(O[C@H]2O[C@H](CO)[C@@H](O)[C@H](O)[C@H]2O)[C@H]1O | 9.6% [at 17.3 µM] (inactive) | – |
| C[C@H]1[C@H](C)CC[C@]2(C(=O)O)CC[C@]3(C)C(=CCC4[C@@]5(C)C[C@@H](O)[C@H](O)C(C)(C)C5CC[C@]43C)[C@H]12 (some centres undefined) | – | inactive [at 17.3 µM] |
| O=C(OC1C=C(CO)C2C(OC3OC(CO)C(O)C(O)C3O)OC=CC12O)c1ccc(O)cc1 (centres undefined) | 0.0782% [at 17.3 µM] (inactive) | – |
| On1ncc(C2CCNCC2)c1-c1cccc(-c2ccccc2)c1 | – | inactive |
| CCC/C=C1\OC(=O)C2=C1CCC(O)C2O (centres undefined) | – | inactive |
| COc1ccccc1CN[C@H]1CCCN[C@H]1c1ccccc1 | -9.07% (inactive) | – |
| COC(=O)C1C(O)CCC2CN3CCc4c([nH]c5ccccc45)C3CC21 (centres undefined) | – | inactive |
| OC[C@@]1(O)CO[C@H](OC[C@H]2O[C@@H](OC(CCCCc3ccc(O)cc3)CCc3ccc(O)cc3)[C@H](O)[C@@H](O)[C@@H]2O)[C@@H]1O (some centres undefined) | – | inactive [at 17.3 µM] |
| CC(=O)N[C@H]1[C@H](O[C@H]2CC[C@]3(C)C4CC=C5[C@@H]6CC(C)(C)CC[C@]6(C(=O)O)[C@H](O)C[C@@]5(C)[C@]4(C)CC[C@H]3C2(C)C)O[C@H](CO)[C@@H](O)[C@@H]1O (some centres undefined) | -2.27% [at 17.3 µM] (inactive) | – |
| C=CC(C)(O)CC/C=C(\C)C1CC=C(C)C(=O)O1 (centres undefined) | 5.5% (inactive) | – |
| C=C(C)C1CCC2(C(=O)OC3OC(COC4OC(CO)C(O)C(O)C4O)C(OC4OC(C)C(O)C(O)C4O)C(O)C3O)CCC3(C(=O)O)C(CCC4C5(C)CCC(=O)C(C)(C)C5CCC43C)C12 (centres undefined) | – | inactive [at 9.29 µM] |
| C[C@H]1/C=C/C=C/C=C/C=C/C=C/[C@@H](O)[C@H](C(=O)O)[C@H](O)C[C@H](O)CCC[C@H](O)C[C@H](O)C[C@H](O)[C@@H](C)C(=O)O[C@@H]1C | – | inactive [at 17.3 µM] |
| COc1ccc(C2OCC3C(c4cc(OC)c5c(c4)OCO5)OCC23)cc1OC (centres undefined) | -17.5% [at 17.3 µM] (inactive) | – |
| C/C=C(\C)C(=O)OC1CC2C(CC=C3CC(OC4CC(OC)C(OC5CC(OC)C(OC6CC(OC)C(OC7CC(OC)C(OC8CC(OC)C(OC9OC(CO)C(O)C(O)C9O)C(C)O8)C(C)O7)C(C)O6)C(C)O5)C(C)O4)CCC32C)C2(O)CCC(C(C)=O)C12C (centres undefined) | – | inactive [at 9.29 µM] |
| CCC(C)/C=C(C)/C=C/C1=CC2=C(Cl)C(=O)C(C)(OC(C)=O)C(=O)C2=CN1C(CCCN=C(N)N)C(=O)O (centres undefined) | – | inactive [at 17.3 µM] |
| O=C(O)Cn1nnc(-c2ccc(CN(CCCCOc3ccc(CN4CCCC4)cc3)CCc3ccccc3)cc2)n1 | 4.22% (inactive) | – |
| Fc1cccc(CN(C2=NCCN2)c2c(Cl)cccc2Cl)c1 | 1.01% (inactive) | – |
| C=C1C(OC(C)=O)[C@@]23CCC4[C@](C)(C(=O)O)CCC[C@@]4(C)[C@]2(O)CC[C@H]1C3 (some centres undefined) | -2.24% (inactive) | – |
| CC1C2=CC(=O)OC2(O)CC2C1C(OC(=O)c1ccccc1)C(OC(=O)c1ccccc1)C1(O)C2(C)CCC(O)C1(C)C(=O)O (centres undefined) | 5.87% [at 17.3 µM] (inactive) | – |
| C[C@H]1[C@H](C)C[C@@H](C(=O)O)C2CC[C@]3(C)C(=CC[C@@H]4[C@@]5(C)CC[C@H](O)C(C)(C)[C@@H]5CC[C@]43C)[C@@H]21 (some centres undefined) | -20.3% (inactive) | – |
| NC(=O)C(O[C@@H]1O[C@H](CO[C@@H]2O[C@H](CO)[C@@H](O)[C@H](O)[C@H]2O)[C@@H](O)[C@H](O)[C@H]1O)c1ccccc1 (some centres undefined) | 4.32% [at 17.3 µM] (inactive) | – |
| CC[C@@H]1C(=O)O[C@]23C=C[C@@H]4C(C(=O)OC)=CO[C@H](O[C@@H]12)[C@@H]43 | -10.6% (inactive) | – |
